These results are taken from PMC11006913.

Residue numbers refer to the chain shown, from its start.

Chain of ALX3 (O95076 139-225): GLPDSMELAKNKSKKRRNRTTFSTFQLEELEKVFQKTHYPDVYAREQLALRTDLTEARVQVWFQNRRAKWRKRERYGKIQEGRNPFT
Chain of HOXC10 (Q9NYD6 254-340 K271E): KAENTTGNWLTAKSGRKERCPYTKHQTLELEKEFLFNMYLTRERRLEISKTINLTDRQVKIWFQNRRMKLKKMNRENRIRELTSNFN
Chain of HOXD13 (P35453 263-343): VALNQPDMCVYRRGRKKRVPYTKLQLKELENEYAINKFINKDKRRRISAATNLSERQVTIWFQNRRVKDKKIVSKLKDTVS

In the first assay the target is HOXC9 (Homo sapiens, UniProt P31274 178-260, R193K). Kind of assay: PBM; 200 nM protein, PBS. The following applies: dsDNA, one strand shown.
Chain of HOXC9 (P31274 178-260 R193K): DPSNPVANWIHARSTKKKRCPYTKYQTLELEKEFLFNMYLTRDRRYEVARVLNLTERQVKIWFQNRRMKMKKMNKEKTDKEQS
Regarding ACGCATTA, the binding signal was 11.2 upbm affinity estimate (log intensity, higher = more binding, comparable within an allelic series). As to CTGGGACC, the binding signal was 9.43 upbm affinity estimate (log intensity, higher = more binding, comparable within an allelic series). On the same count and under the same terms, as for GGCACCAC, the figure is 9.65 upbm affinity estimate (log intensity, higher = more binding, comparable within an allelic series); as for CGGAGGGA, 9.42 upbm affinity estimate (log intensity, higher = more binding, comparable within an allelic series); as for CGGGCACG, 9.49 upbm affinity estimate (log intensity, higher = more binding, comparable within an allelic series). In the case of AGTTAATG, the binding signal was 12.5 upbm affinity estimate (log intensity, higher = more binding, comparable within an allelic series). Still for that read-out and setting: the same measure for CCCCTCCC: 9.62 upbm affinity estimate (log intensity, higher = more binding, comparable within an allelic series).

A further assay deals with HOXA2 (Homo sapiens, UniProt O43364 129-215, R185K). The assay can be described thus: PBM; 200 nM protein, PBS. To be noted: dsDNA, one strand shown.
Chain of HOXA2 (O43364 129-215 R185K): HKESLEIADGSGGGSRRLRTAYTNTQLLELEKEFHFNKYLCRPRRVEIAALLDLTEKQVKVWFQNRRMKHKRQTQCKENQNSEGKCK
Consider CCATTAAC, for which the binding signal is 13.1 upbm affinity estimate (log intensity, higher = more binding, comparable within an allelic series). On to CCCCTCGG, for which the binding signal is 10.3 upbm affinity estimate (log intensity, higher = more binding, comparable within an allelic series). In the case of CACGGGGG, the binding signal was 10.1 upbm affinity estimate (log intensity, higher = more binding, comparable within an allelic series).

On to GCCAGGGC, for which the binding signal is 10.3 upbm affinity estimate (log intensity, higher = more binding, comparable within an allelic series).

The next assay addresses HOXD13 (Homo sapiens, UniProt P35453 263-343). Kind of assay: PBM; 200 nM protein, PBS. To be noted: dsDNA, one strand shown.
Turning to AGAGGGGC, the binding signal was 9.71 upbm affinity estimate (log intensity, higher = more binding, comparable within an allelic series). The same measure, in the same setting: as for CCCCTCCC, the figure is 9.54 upbm affinity estimate (log intensity, higher = more binding, comparable within an allelic series). As to CCCCCTGC, the binding signal was 9.26 upbm affinity estimate (log intensity, higher = more binding, comparable within an allelic series).

Another assay deals with HOXA4 (Homo sapiens, UniProt Q00056 201-287). The assay can be described thus: PBM; 200 nM protein, PBS. The following applies: dsDNA, one strand shown.
Chain of HOXA4 (Q00056 201-287): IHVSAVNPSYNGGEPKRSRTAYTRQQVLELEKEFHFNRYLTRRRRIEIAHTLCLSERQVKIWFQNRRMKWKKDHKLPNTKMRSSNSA
In the case of CCATTAAC, the binding signal is 13.8 upbm affinity estimate (log intensity, higher = more binding, comparable within an allelic series). As for CCAGGGCC, the binding signal was 9.79 upbm affinity estimate (log intensity, higher = more binding, comparable within an allelic series).

CCCTTCCG: the binding signal is 10 upbm affinity estimate (log intensity, higher = more binding, comparable within an allelic series). For CGGAGGGA, the binding signal is 9.76 upbm affinity estimate (log intensity, higher = more binding, comparable within an allelic series). With GCCAGGGC, the binding signal is 9.7 upbm affinity estimate (log intensity, higher = more binding, comparable within an allelic series). Turning to GGGAGGAC, the binding signal was 10.1 upbm affinity estimate (log intensity, higher = more binding, comparable within an allelic series).

CCCCCTGC: the binding signal was 9.54 upbm affinity estimate (log intensity, higher = more binding, comparable within an allelic series).

A further assay concerns the target HOXC10 (Homo sapiens, UniProt Q9NYD6 254-340, K271E). Kind of assay: PBM; 200 nM protein, PBS. The following applies: dsDNA, one strand shown.
Take CCATTAAC: the binding signal is 11.9 upbm affinity estimate (log intensity, higher = more binding, comparable within an allelic series). On to GCCATTAA, for which the binding signal is 12.2 upbm affinity estimate (log intensity, higher = more binding, comparable within an allelic series). As for GCTTGGCC, the binding signal is 10 upbm affinity estimate (log intensity, higher = more binding, comparable within an allelic series).

A further assay deals with MSX2 (Homo sapiens, UniProt P35548 130-214). The assay can be described thus: PBM; 200 nM protein, PBS. To be noted: dsDNA, one strand shown.
Chain of MSX2 (P35548 130-214): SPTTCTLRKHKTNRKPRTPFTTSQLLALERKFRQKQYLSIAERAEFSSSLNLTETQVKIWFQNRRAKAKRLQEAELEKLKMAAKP
As to CCCGGACG, the binding signal was 9.27 upbm affinity estimate (log intensity, higher = more binding, comparable within an allelic series). With GCGCGCCC, the binding signal is 9.64 upbm affinity estimate (log intensity, higher = more binding, comparable within an allelic series). On the same count and under the same terms, as for GCCAGGGC, the figure is 9.44 upbm affinity estimate (log intensity, higher = more binding, comparable within an allelic series).

The target in the next assay is T1, SIX6 (Homo sapiens, UniProt O95475 114-200, L167V).
T1 sequence: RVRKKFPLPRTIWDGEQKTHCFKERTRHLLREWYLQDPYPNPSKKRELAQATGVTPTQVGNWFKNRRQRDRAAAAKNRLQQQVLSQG
The assay can be described thus: PBM; 200 nM protein, PBS. To be noted: dsDNA, one strand shown.
Consider GCTTGGCC, for which the binding signal is 8.95 upbm affinity estimate (log intensity, higher = more binding, comparable within an allelic series).

In the case of GGCGGAAC, the binding signal is 8.86 upbm affinity estimate (log intensity, higher = more binding, comparable within an allelic series). For the sequence CAAGGCCC, the binding signal was 8.98 upbm affinity estimate (log intensity, higher = more binding, comparable within an allelic series).

In the case of GCGCGCCC, the binding signal is 8.91 upbm affinity estimate (log intensity, higher = more binding, comparable within an allelic series). Take ATGATATG: the binding signal was 11.1 upbm affinity estimate (log intensity, higher = more binding, comparable within an allelic series).

For AATGATAC, the binding signal is 11.3 upbm affinity estimate (log intensity, higher = more binding, comparable within an allelic series).

Another assay addresses ALX3 (Homo sapiens, UniProt O95076 139-225). Kind of assay: PBM; 200 nM protein, PBS. To be noted: dsDNA, one strand shown.
In the case of CGAGCGAC, the binding signal was 7.63 upbm affinity estimate (log intensity, higher = more binding, comparable within an allelic series). As for GACCCAGC, the binding signal was 7.56 upbm affinity estimate (log intensity, higher = more binding, comparable within an allelic series). Consider GCCGCAGC, for which the binding signal was 7.89 upbm affinity estimate (log intensity, higher = more binding, comparable within an allelic series).

The target of the next assay is PROP1 (Homo sapiens, UniProt O75360 56-141). The assay can be described thus: PBM; 200 nM protein, PBS. The following applies: dsDNA, one strand shown.
Chain of PROP1 (Homo sapiens, UniProt O75360 56-141) (O75360 56-141): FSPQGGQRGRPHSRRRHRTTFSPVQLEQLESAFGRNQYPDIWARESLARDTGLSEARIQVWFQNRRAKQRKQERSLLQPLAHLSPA
For GCTTGGCC, the binding signal was 6.59 upbm affinity estimate (log intensity, higher = more binding, comparable within an allelic series). As to CCCGGACG, the binding signal is 6.37 upbm affinity estimate (log intensity, higher = more binding, comparable within an allelic series). Regarding GCCAGGGC, the binding signal is 6.61 upbm affinity estimate (log intensity, higher = more binding, comparable within an allelic series).

A further assay deals with T2, SIX6 (Homo sapiens, UniProt O95475 114-200).
T2 sequence: T1 sequence with V54L
The assay can be described thus: PBM; 200 nM protein, PBS. The following applies: dsDNA, one strand shown.
In the case of GCTTGGCC, the binding signal was 8.89 upbm affinity estimate (log intensity, higher = more binding, comparable within an allelic series). GGCGGAAC: the binding signal was 8.77 upbm affinity estimate (log intensity, higher = more binding, comparable within an allelic series). In the case of CAAGGCCC, the binding signal was 8.89 upbm affinity estimate (log intensity, higher = more binding, comparable within an allelic series).

Consider GCGCGCCC, for which the binding signal was 8.8 upbm affinity estimate (log intensity, higher = more binding, comparable within an allelic series). ATGATATG: the binding signal is 11.1 upbm affinity estimate (log intensity, higher = more binding, comparable within an allelic series). As for AATGATAC, the binding signal is 11.2 upbm affinity estimate (log intensity, higher = more binding, comparable within an allelic series).

The target in the next assay is PROP1 (Homo sapiens, UniProt O75360 56-141, R99H). The assay can be described thus: PBM; 200 nM protein, PBS. To be noted: dsDNA, one strand shown.
Chain of PROP1 (Homo sapiens, UniProt O75360 56-141, R99H) (O75360 56-141 R99H): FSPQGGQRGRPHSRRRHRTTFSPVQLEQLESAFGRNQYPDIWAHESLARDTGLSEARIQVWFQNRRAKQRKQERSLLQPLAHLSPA
In the case of GCTTGGCC, the binding signal was 6.63 upbm affinity estimate (log intensity, higher = more binding, comparable within an allelic series).
